Compounds with a hit are over-represented: about 1.6% of the library has one in this group of screens.
Luminol counter: quenches luminol chemiluminescence in Nox1 counter-screen; HRP/luminol/H2O2 chemiluminescence counterscreen; inhibition, % at 6.7 µM; 16,000 compounds, 0.4% hits; also: reference of the scale not given here
rat GALR2 ag: GALR2 (rat) receptor agonism; O08726; cell-based GALR2 agonist screen; activation, % at 10 µM; 16,000 compounds, 0.5% hits; AID 833; in the data active = activation above about 15%
Target sequence (O08726 whole entry, looked up): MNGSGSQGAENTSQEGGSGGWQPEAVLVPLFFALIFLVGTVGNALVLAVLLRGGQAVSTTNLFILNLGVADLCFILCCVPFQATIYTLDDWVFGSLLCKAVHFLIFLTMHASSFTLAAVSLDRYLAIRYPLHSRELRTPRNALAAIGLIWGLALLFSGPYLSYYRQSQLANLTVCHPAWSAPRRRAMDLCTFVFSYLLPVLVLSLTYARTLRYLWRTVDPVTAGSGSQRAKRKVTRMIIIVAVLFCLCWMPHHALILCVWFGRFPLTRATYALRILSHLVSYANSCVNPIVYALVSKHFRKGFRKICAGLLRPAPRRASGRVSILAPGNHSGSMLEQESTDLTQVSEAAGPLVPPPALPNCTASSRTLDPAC
Nox1 inhibitor: blocks human NADPH oxidase 1 activity | Q9Y5S8 | HT29 cells, luminol chemiluminescence ROS | inhibition, % at 6.7 µM | 16,000 compounds, 0.81% hits | AID 1792
Of the large screens only hits and unclear results are named; the others gave an inactive call. Rule as the data show it, unless noted: active = inhibition above about 75%; inactive = the rest.

Cc1cc(Br)c(NC(N)=S)c(Br)c1	none
O=C(CCc1ccc(O)cc1)NNc1c([N+](=O)[O-])cc(C(F)(F)F)cc1[N+](=O)[O-]	none
NNC(=O)CSc1nc2cccnc2s1	Nox1 inhibitor 76
CC(C)(C)c1ccc(C(=O)NNC(=S)Nc2ccc3c(c2)OCO3)cc1	none
CC(=O)C1C(=O)C=C(/C=C/c2ccccc2)CC1c1ccccc1 (configuration not stated)	none
Cc1nc(C)c(C(=O)NN)s1	none
CN(C)c1ccc(C(=O)Cc2ccccc2Cl)cc1	none
COc1ccc(C(=O)NNc2c([N+](=O)[O-])cc(C(F)(F)F)cc2[N+](=O)[O-])cc1	Nox1 inhibitor 89.4
O=S1(=O)CCN(Cc2cc3ccccc3s2)CC1	rat GALR2 ag 36
Cc1csc2sc(S(C)=O)c(C)c12 (configuration not stated)	none
O=C1c2ccccc2C(=O)N1CNc1ccc(N2CCOCC2)cc1	Nox1 inhibitor 97.6
COc1ccccc1NNC(=O)c1cc(C(C)(C)C)nn1Cc1ccccc1	Nox1 inhibitor 90.9
COc1cccc(-c2c3c([nH]c(=O)c2C#N)CCc2cc(OC)ccc2-3)c1	rat GALR2 ag 53
O=C(Oc1ccccc1N1CCOCC1)c1cccnc1Oc1ccccc1	Nox1 inhibitor 79
NC(=O)c1ccc(S(=O)(=O)N2CCOCC2)cc1	none
S=c1[nH]nc(Cc2n[nH]c(=S)n2-c2ccccc2)n1-c1ccccc1	Luminol counter 95
COC(=O)c1ccc([N+](=O)[O-])o1	none
COCCCNC(=S)Nc1ccc(C)cc1	none
O=C(OCCOc1ccc(Cl)cc1Cl)c1ccc([N+](=O)[O-])o1	none
O=[N+]([O-])c1ccc(N2CCCCCC2)c([N+](=O)[O-])c1	none
O=C(Nc1ccccc1N1CCCCC1)c1ccco1	none
COCCCNC(=S)NNC(=S)Nc1ccccc1	Nox1 inhibitor 91
CCOC(=O)/C(C#N)=C/Nc1cc(F)ccc1C	none
Clc1ccc(CSC2=NCCN2)cc1	none
Cc1c(NN=C2C(=O)OC(C)(C)OC2=O)c(=O)n(-c2ccccc2)n1C	none
CC(C)(C)c1cc(-c2nnc(C3CC3)o2)n(Cc2ccc(F)cc2)n1	none
Cc1ccc2c(c1)CCCN2C(=O)c1sc2ccccc2c1Cl	none
Cc1nnsc1-c1n[nH]c(=S)n1C1CC1	Luminol counter 98.8
Cc1noc(C)c1NC(=O)NC(=O)c1c(F)cccc1Cl	none
O=S(=O)(Nc1ccc(N2CCCCC2)cc1)c1ccccc1	Nox1 inhibitor 100.8
COc1ccc(CNC(=S)NCCCO)cc1	Luminol counter 98
O=C(NNC(=O)c1cccc(C(F)(F)F)c1)c1ccncc1	none
O=C1Nc2ccccc2/C1=C/c1c(Sc2ccc(Cl)cc2)nc2sccn12	none
COC(=O)c1sccc1-c1ccc(CN2CCCc3cc(OC)ccc32)o1	Nox1 inhibitor 94
O=C(Oc1ccccc1N1CCOCC1)c1cccs1	Nox1 inhibitor 98
Oc1c(Cl)cc(Cl)cc1/C=N/NC(=S)NNc1ccccc1	none
N#C/C(=C\c1ccccc1N1CCOCC1)S(=O)(=O)c1ccccc1	none
N#CCC(=O)NNC(=O)c1ccccc1Cl	none
CSc1n[nH]c(N)c1-c1ccccc1	none
C#CCOC(=O)Nc1nc(C)oc1C(F)(F)F	none
Cc1onc(-c2ccccc2)c1CN1CCS(=O)(=O)CC1	none
Cn1c(-c2ccccn2)n[nH]c1=S	Luminol counter 96.5
CC1CN(c2ccccc2OC(=O)Nc2ccc(OC(F)(F)F)cc2)CC(C)O1 (configuration not stated)	Nox1 inhibitor 101.1
CC[n+]1c(C)csc1Nc1ccc(N2CC(C)OC(C)C2)cc1 (configuration not stated)	Nox1 inhibitor 104.6
Cc1nn(C)c(C)c1NC(=O)/C(C#N)=C\N(C)C	none
Cc1ccc(S(=O)(=O)Nc2ccccc2N2CCCCC2)cc1Cl	none
Cn1c(CC2Sc3ccccc3NC2=O)nnc1SCC(=O)Nc1cccc(C(F)(F)F)c1 (configuration not stated)	Luminol counter 93
O=C(CSc1nnc(SCC(=O)c2cccc([N+](=O)[O-])c2)s1)c1cccc([N+](=O)[O-])c1	Luminol counter 92
CC(=O)c1ccc(N2CCC(C(=O)c3ccccc3)CC2)c([N+](=O)[O-])c1	none
Cn1c(-c2cc(C(C)(C)C)nn2Cc2ccc(F)cc2)n[nH]c1=S	Luminol counter 99
Cc1nc(-c2nnc(Sc3ccc([N+](=O)[O-])cn3)n2C)cs1	none
O=C(CN1C(=O)c2ccccc2C1=O)NCc1ccc(N2CCOCC2)cc1	none
CC(C)(C)C(=O)NNC(=O)c1cc(C(C)(C)C)nn1Cc1ccccc1	none
O=[N+]([O-])c1cc(C(F)(F)F)cc([N+](=O)[O-])c1Oc1cccc(N2CCOCC2)c1	none
Cc1ccc(CNC(=S)NCCO)cc1	none
CC(=NCc1ccncc1)c1ccccc1O	none
CC(NC(=S)N/N=C/c1cc(Cl)cc(Cl)c1O)c1ccccc1 (configuration not stated)	rat GALR2 ag 27
O=C(NCc1ccc2c(c1)OCO2)C1CC(=O)N(Cc2ccc(F)cc2)C1 (configuration not stated)	none
Nc1ncnc2cccc(F)c12	none
Cc1noc(C)c1C(=O)O/N=C(/Cc1ccccc1)C(F)(F)F	none
Cc1nc(C)c(-c2ccnc(NC(=O)Nc3ccc(Cl)cc3)n2)s1	none
O=S(=O)(Nc1ccc(N2CCN(c3ccc(C(F)(F)F)cn3)CC2)nc1)c1cccc(Cl)c1	none
COc1ccc(Nc2nc(NC(=O)Nc3ccc(Cl)cc3)n[nH]2)cc1	Nox1 inhibitor 96.4
O=C1C=C(I)C(=O)C=C1I	Nox1 inhibitor 85.7
COc1cc(/C=N/N2CC(=O)N(c3ccc(Cl)cc3)CC2=O)cc(OC)c1OC	none
O=[N+]([O-])c1cc(C(F)(F)F)cc([N+](=O)[O-])c1N/N=C/c1ccccc1O	none
COc1cc2ncnc(Nc3cccc(Cl)c3)c2cc1OC	none
O=S(=O)(Nc1ccc(-c2csnn2)cc1)c1ccc(Cl)cc1	none
C=CCN(CC(=O)OC)S(=O)(=O)c1ccc(C)cc1	none
Cc1cc(Br)c(NC(=S)NNc2ccccc2)c(Br)c1	Nox1 inhibitor 100
N/C(=N\OC(=O)c1ccccc1)c1ccc(-c2csnn2)cc1	none
CC(=O)c1ccc(NCN2C(=O)/C(=C\N(C)C)NC2=S)cc1	Nox1 inhibitor 100.0
N#Cc1ccccc1NC(=O)CSCCSCC(=O)Nc1ccccc1C#N	none
COc1cc(N=Cc2ccccc2OC(=O)c2cc(OC)c(OC)c(OC)c2)c(OC)cc1Cl	none
CCO/C(C)=N/OC(=O)Nc1ccc(OC(F)(F)F)cc1	none
CCOC(=O)C1CCN(c2ccccc2CN2CCCc3cc(C)ccc32)CC1	none
Cc1nn(C)c(C)c1Nc1n[nH]c(N)n1	Nox1 inhibitor 76.6
N#CCC(=O)NNC(=S)Nc1ccccc1	Nox1 inhibitor 90
O=C(c1ccccc1)N1CCN(CCOc2ccccc2)CC1	none
Cc1nn(Cc2nnc(SCC(=O)Nc3cccc(C(F)(F)F)c3)n2C)c(C)c1[N+](=O)[O-]	none
CC(=O)Nc1ccc(I)cc1	none
Cc1cc(S(=O)(=O)NNc2ncnc3c2cnn3C)c(C)cc1Cl	Nox1 inhibitor 102.2
CC(=O)c1cc2sccc2[nH]1	none
O=C(Nc1ccccc1)Oc1cccc(F)c1OC(=O)Nc1ccccc1	none

Bioassay records (PubChem)
